# Experimental data taken from PubChem BioAssay (NCI).
# This is part of a sample that, as a whole, favours compounds with a hit. Of some 79,000 tested, about 15% had one in any assay. A number with no mark means an inactive call. Active and inactive are the calls of the source. Cut-off read from the data, not from the text of the source: active = growth inhibition above about 70%; inactive = the rest.
# Assays:
# [1] = NCI Yeast Anticancer Drug Screen. Data for the rad50 strain (AID 155);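 note: 0% = growth of vehicle-only cultures of the same strain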; details: S. cerevisiae rad50 strain growth inhibition, active compounds read high
# Summary of the method: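 Vehicle-treated cultures provide the reference for the growth inhibition reported for compound-exposed, repair-deficient yeast.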
# [2] = NCI Yeast Anticancer Drug Screen. Data for the mec2-1 strain (AID 157); details: S. cerevisiae mec2-1 strain, active compounds read high
# Summary of the method: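 mec2-1 yeast strain, carrying an alteration in DNA damage repair or cell cycle control, was exposed to compounds; growth inhibition was measured relative to vehicle-treated controls.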
# [3] = NCI Yeast Anticancer Drug Screen. Data for the sgs1 mgt1 strain (AID 161);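 note: 0% = growth of cultures given vehicle only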; details: S. cerevisiae sgs1 mgt1 strain, active compounds read high
# Summary of the method: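 Compounds are added to genetically altered yeast, and growth is compared with cultures given vehicle alone to give percent inhibition.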
# [4] = NCI Yeast Anticancer Drug Screen. Data for the cln2 rad14 strain (AID 165);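 note: 0% = growth equal to vehicle treated cultures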; details: S. cerevisiae cln2 rad14 strain, active compounds read high
# Summary of the method: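 Yeast carrying cln2 and rad14 alterations (cell cycle control and DNA damage repair) were exposed to compounds. Growth inhibition was measured against vehicle-treated controls.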
# [5] = NCI Yeast Anticancer Drug Screen. Data for the bub3 strain (AID 167); details: S. cerevisiae bub3 mutant strain, active compounds read high
# Summary of the method: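 Mutant yeast screening strain plus compound; vehicle-treated cultures serve as the 0% inhibition reference.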
# [6] = NCI Yeast Anticancer Drug Screen. Data for the mlh1 rad18 strain (AID 175); details: S. cerevisiae mlh1 rad18 strain growth inhibition, active compounds read high
# Summary of the method: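 Growth inhibition of the yeast strain was measured after compound exposure and expressed relative to vehicle-treated controls. The strain carries defined defects in DNA damage repair.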
# [7] = at 5.0 µM (retest, dose inferred, filed as 0.5)
# [8] = at 50.0 µM (retest, dose inferred, filed as 5.0)
Structure (SMILES),"growth inhibition [1, 7]","growth inhibition [1, 8]",growth inhibition ([1]; at 50.0 µM),"growth inhibition [2, 7]","growth inhibition [2, 8]",growth inhibition ([2]; at 50.0 µM),"growth inhibition [3, 7]","growth inhibition [3, 8]",growth inhibition ([3]; at 50.0 µM),"growth inhibition [4, 7]","growth inhibition [4, 8]",growth inhibition ([4]; at 50.0 µM),"growth inhibition [5, 7]","growth inhibition [5, 8]",growth inhibition ([5]; at 50.0 µM),"growth inhibition [6, 7]","growth inhibition [6, 8]",growth inhibition ([6]; at 50.0 µM)
CCN(CC)CCN1C(=O)c2c(c3c4cccc(Cl)c4n(C4OC(CO)C(OC)C(O)C4O)c3c3[nH]c4c(Cl)cccc4c23)C1=O (configuration not stated),88% (active),97% (active),84% (active),56%,98% (active),87.3% (active),21%,96% (active),90.5% (active),67%,90% (active),89.5% (active),43%,97% (active),89.2% (active),76% (active),97% (active),91% (active)
CC1CC(C)CC(NC2=NCCO2)C1 (configuration not stated),13%,-5%,-4.1%,6%,-5%,22.2%,12%,13%,21.6%,11%,7%,27.6%,27%,15%,7.8%,8%,-12%,21.1%
CCCCCCCCCCCCCCCCOP(=O)([O-])OCC[N+](C)(C)C,99% (active),99% (active),99.8% (active),99% (active),100% (active),99.6% (active),66%,100% (active),99.6% (active),97% (active),99% (active),99.2% (active),99% (active),99% (active),99.7% (active),98% (active),99% (active),99.8% (active)
CN(C)c1ccc(N=Nc2cccc3ccccc23)cc1,8%,75% (active),34%,3%,89% (active),0.15%,10%,85% (active),4.3%,1%,51%,50.2%,-5%,88% (active),-5.65%,-6%,42%,12.5%
CCOC(=O)/C=C(\C)OCC,-5%,25%,16.3%,-3%,2%,6.1%,-4%,3%,7.25%,-1%,4%,76% (active),-5%,-4%,38.9%,-5%,7%,10.4%
C/C=C/CC(C/C=C/C)C1CC[N-]CC1.C/C=C/CC(C/C=C/C)C1CC[N-]CC1.[Cl][Pt+2]([Cl])([Cl])[Cl],8%,88% (active),97.3% (active),-62%,78% (active),98.8% (active),3%,91% (active),98.8% (active),4%,58%,97.7% (active),-3%,85% (active),98% (active),7%,88% (active),98.6% (active)
OC(CNc1ccnc2cc(Cl)ccc12)CNc1ccnc2cc(Cl)ccc12,-2%,34%,40%,0%,31%,23.1%,0%,46%,15.6%,-4%,46%,-21.2%,-2%,41%,2.8%,2%,60%,85.7% (active)
Nc1c(O)c(Cl)cc(Cl)c1Cl,4%,94% (active),96.2% (active),-4%,95% (active),98.9% (active),1%,80% (active),96.6% (active),-3%,70% (active),74.6% (active),5%,96% (active),98.4% (active),-1%,93% (active),99% (active)
OC(Cc1ccccc1)(c1ccccc1)C(O)(Cc1ccccc1)c1ccccc1 (configuration not stated),30%,79% (active),85.2% (active),20%,54%,78.5% (active),0%,52%,78.4% (active),13%,53%,85.7% (active),15%,61%,74.5% (active),26%,76% (active),87.2% (active)
Cc1c[n+](=O)c2ccccc2n1[O-],-21%,10%,2.6%,-14%,-16%,-16.6%,-9%,-7%,-20.4%,8%,1%,70.8% (active),13%,-11%,-10.6%,-11%,-6%,-0.1%
Cc1nc(Nc2c(C)cccc2C)c2c(C)c[nH]c2n1,-2%,2%,86.8% (active),-5%,3%,69.1%,0%,1%,85.2% (active),-1%,-1%,27.2%,-4%,-2%,75.5% (active),-2%,-5%,90.3% (active)
O=C1c2ccccc2C(=O)c2sc(Nc3cccc(Cl)c3)nc21,93% (active),98% (active),89.6% (active),93% (active),99% (active),92.2% (active),92% (active),99% (active),93% (active),54%,98% (active),89.9% (active),98% (active),97% (active),90.6% (active),92% (active),98% (active),90.5% (active)
COc1ccc2c(c1OC)C(C(Cl)(Cl)Cl)N1CCc3cc4c(cc3C1=C2)OCO4 (configuration not stated),15%,54%,67.2%,7%,71% (active),74.5% (active),7%,72% (active),78.4% (active),33%,80% (active),80% (active),20%,86% (active),80.8% (active),11%,66%,62.1%
OC(CCl)COc1c(Cl)c(Cl)c(Cl)c(Cl)c1Cl (configuration not stated),-3%,7%,-1%,-1%,10%,4.55%,-4%,3%,93% (active),2%,9%,-32.7%,0%,16%,11.4%,-3%,5%,13.6%
O=C(C(Oc1ccc(Cl)cc1)Oc1ccc(Cl)cc1)N(O)c1ccccc1OCc1ccccc1,14%,49%,66.8%,3%,39%,63%,18%,45%,69.5%,-13%,49%,53.6%,6%,57%,47.9%,11%,45%,71.5% (active)
CCCCCCCCCCCC(=O)N1CCCC1,-1%,99% (active),99.4% (active),-10%,100% (active),99.5% (active),3%,40%,96.8% (active),-3%,99% (active),99.2% (active),-3%,99% (active),99.5% (active),7%,99% (active),99.5% (active)
COC(=O)c1cc2c(c(C(=O)OC)c1O)C(=O)C=CC2=O,2%,78% (active),84.5% (active),8%,95% (active),84% (active),5%,80% (active),80% (active),10%,95% (active),56.3%,-2%,90% (active),69.8%,-28%,95% (active),70.6% (active)
COc1ccc(C2Oc3c(cccc3OC)C=C2[N+](=O)[O-])cc1 (configuration not stated),20%,96% (active),40.5%,23%,98% (active),40.1%,40%,96% (active),37.7%,12%,92% (active),-4.5%,45%,96% (active),45.2%,33%,98% (active),44%
CC(=O)OC1CCC23COC(CC(C)C2C)C3(Br)C1 (configuration not stated),-5%,12%,-19.5%,13%,8%,4.2%,2%,8%,1.4%,-2%,-5%,52.3%,6%,1%,-4.55%,3%,-4%,1.7%
